# From PubChem BioAssay AID652010 (The Scripps Research Institute Molecular Screening Center, 2013)
# In all, about 370,000 compounds went through this assay and about 4,100 (1.1%) were called active. This excerpt belongs to a sample that is enriched for actives. Unmarked numbers belong to inactive results.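 The calls were made as follows: active = inhibition above the mean over all tested compounds plus 3 SD (cut at about 3.6% in these data); inactive = the rest.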
# Assay: relief of DAX-1 repression of SF-1 activity – cell-based, luminescence, SF-1 (NR5A1), full-length DAX-1, primary screen (AID 652010);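 also: 0% = DAX-1 cells with DMSO and 100% = cells lacking DAX-1 with DMSO; higher inhibition means more luminescence from relief of DAX-1 repression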
# Details: HEK293T StAR-luciferase reporter, SF-1/DAX-1 repression relief; at 6.8 µM; active compounds read high
row,Compound,inhibition
1,Cn1nc(C(C)(C)C)c(NC(=O)c2sccc2Cl)c1C(C)(C)C,-0.4%
2,C=C(C)C1CC23C(=O)C4(C(=O)c5ccccc5)C[C@@]5(C)CCC(CC2C1(C)C)(C4=O)C35OC (stereo partly specified),-0.55%
3,CC(C(=O)N1CCc2ccccc21)N(C)CC(=O)Nc1ccc(F)cc1 (stereo unspecified),-0.82%
4,O=C(Nc1ccc2c(c1)OCCO2)c1cnccn1,3.65% (active)
5,CCC(NC(=O)C1C2C=CC3(CN(Cc4ccccc4)C(=O)C13)O2)c1ccccc1 (stereo unspecified),-0.13%
6,CNC(=O)c1[nH]cnc1C(=O)N[C@@H](CC(C)C)C(=O)OC(C)(C)C,-0.49%
7,O=C1N(c2ccccc2)C(=Nc2ccccc2)SC12CC2,-0.44%
8,O=C(NCCC1=CCCCC1)C1CCN(S(=O)(=O)c2ccc(Cl)s2)CC1,0.02%
9,CN1CCN(C(=O)c2ccc(-c3ccc(Br)cc3)o2)CC1,4.56% (active)
10,C/C(=N/NC(=S)Nc1ccccc1)c1ccc2c(c1)OCO2,0.83%
11,Cc1c(C(=O)Nc2ccccn2)oc2ccc(Br)cc12,8.27% (active)
12,CCCCCCc1cc2cc(-c3nnc(-c4cccc(OC)c4)o3)c(=O)oc2cc1O,1.42%
13,CN1CCN(c2ccc(NC(=O)c3ccc4c(c3)OCCO4)cc2Cl)CC1,4.89% (active)
14,CC(C)c1ccc(NS(=O)(=O)c2cn(C)c(=O)n(C)c2=O)cc1,1.86%
15,C[C@H]1[C@H](c2ccccc2)Oc2cc(Br)ccc2S(=O)(=O)N1Cc1cccc(F)c1,-0.98%
16,C#CCN([C@H](C(=O)OC)C(C)CC)S(=O)(=O)c1ccccc1Br (stereo partly specified),-0.34%
17,CC(C)(C)c1cnnn1-c1ccc([N+](=O)[O-])cc1,0.31%
18,Cc1ccc(C(=O)N(Cc2ccccn2)CC2CCCO2)cc1 (stereo unspecified),0.03%
19,C=CCN1C(=O)[C@@H](CC(=O)NCCCOCCCC)[C@]2(C(=O)OCC)CCCCC/C=C/12,0.1%

row,Compound,inhibition
1,Nc1nc2c(ncn2[C@@H]2O[C@H](CNS(=O)(=O)N3CCc4ccccc4C3)[C@@H](O)[C@H]2O)c(=O)[nH]1,-0.84%
2,Cc1ccc(S(=O)Cc2ccc(C(=O)N3CCN(C4CCCCC4)CC3)o2)cc1 (stereo unspecified),5.98% (active)
3,Cc1ccnc(NC(=O)CCNS(=O)(=O)c2ccc(C)c(C)c2)c1,16.4% (active)
4,O=S(=O)(Oc1ccccc1C(=S)N1CCOCC1)c1ccc(Cl)cc1,3.63% (active)
5,O=C1c2ccccc2C(c2nc3ccccc3[nH]2)N1c1ccccc1 (stereo unspecified),-1.53%
6,O=[N+]([O-])c1ccc(N/N=C2/CCCCC2c2ccccn2)c([N+](=O)[O-])c1 (stereo unspecified),-0.26%
7,COc1ccc(-c2ccc3c(n2)CCCN3S(=O)(=O)c2ccc(C)cc2)cc1,-0.47%
8,O=C(NCc1cccs1)C1CCCN(S(=O)(=O)c2ccc([N+](=O)[O-])cc2)C1 (stereo unspecified),-0.52%
9,O=C(Nc1cccc(F)c1)NC1CCCCCCC1,4.46% (active)
10,O=C(Nc1ccc(N2CCN(C(=O)c3ccccc3)CC2)c(Cl)c1)c1cccnc1,-1.45%
11,COCCNC(=S)N(C)[C@H]1C[C@H]2c3[nH]c4ccccc4c3CCN2C[C@H]1[C@H](C)O,1.22%
12,COc1ccc(C(C#N)=C2C=CC(=NO)c3ccccc32)cc1,4.3% (active)
13,COc1cc(CO)ccc1OCC(=O)Nc1cccc2ccccc12,-3.43%
14,COC(=O)[C@]12C[C@H](CC(=O)NCCc3ccccc3OC)C(=O)N(Cc3ccco3)C1=C[C@H](C(C)C)O[C@@H]2C1CC1,-0.45%
15,Cn1c(SCC(=O)c2cccs2)nnc1-c1ccco1,0.71%
16,CC[C@@H](CCC(=O)N(c1ccccc1)c1ccccc1)C1CC1,-1.2%
17,O=C(COc1ccc(Cl)cc1)N1CCN(S(=O)(=O)c2ccc(Cl)cc2)CC1,-0.62%
18,CCOC(=O)c1nc(-c2ccc3c(c2)OCO3)[nH]c1C,2.3%
19,CCN(CCCNC(=O)c1ccc2c(c1)NC(=O)CN2C)c1cccc(C)c1,-0.89%

row,Compound,inhibition
1,CCCC(=O)C1=C(N(C)c2ccccc2)CC(C)(C)C(C(=O)OC)C1=O (stereo unspecified),0.24%
2,Cc1cc(Br)ccc1NC(=S)NC1CCCC1,0.19%
3,COc1ccc(C(=O)NCC[N+](C)(C)C)cc1,4.67% (active)
4,CCCOP(=O)(c1ccc(N(C)C)cc1)C(O)c1cc(OC)c(OC)c(OC)c1 (stereo unspecified),0.1%
5,O=C(Nc1ccc(Br)cc1)OCCN1C(=O)CCC12CCC(c1ccccc1)CC2 (stereo unspecified),0.27%
6,O=C(NCc1ccccc1Cl)C1CCCN1S(=O)(=O)c1ccc(F)cc1 (stereo unspecified),-0.27%
7,COC(=O)C1=C(C)N(Cc2ccccc2C(F)(F)F)C(=NCc2ccc(OC)cc2)NC1c1cccc(C(F)(F)F)c1 (stereo unspecified),-2.23%
8,COc1cccc(C(=O)Nc2cc3c(cc2Br)OCCCO3)c1,2.47%
9,Cc1c[nH]c2cccc(-c3ccc(Cl)cc3)c12,-0.32%
10,O=C(OC12CCCN(C1)/C(=C/c1ccccc1)C2)c1ccco1 (stereo unspecified),0.04%
11,CCOCCCNC(=O)c1cc2c(=O)n3ccccc3nc2s1,0.63%
12,Clc1ccc(C(Cn2ccnc2)OCc2ccsc2Cl)c(Cl)c1 (stereo unspecified),-1.62%
13,C#CCCN([C@H](C(=O)OC)C(C)C)S(=O)(=O)c1ccc(F)cc1Br,-0.77%
14,N#Cc1ccc(-c2nc3cc(C#N)c(C#N)cc3nc2-c2ccccc2)cc1C#N,-0.36%
15,CC(=O)Nc1nc2ncccn2c1-c1ccc(C(F)(F)F)cc1,-0.41%
16,CC(=O)c1nn(-c2ccc(C)cc2)cc1C(=O)c1cccc(Br)c1,-0.24%
17,CCC(c1ccc(NC(=O)OC(C)(C)C)cc1)c1cc(OC)cc(OC)c1 (stereo unspecified),-0.05%
18,C=CCN1C(=O)[C@@H](CC(=O)NCC2CCCCC2)[C@]2(C(=O)OC)CCCCC=C12,0.53%
